# Data published in ChEMBL document CHEMBL1961873, “Compounds: GSK PKIS; Assays: Nanosyn kinase panel” (2012).
# How the values were obtained:
# [1] = biological target: T1, Inhibitor of nuclear factor kappa-B kinase subunit epsilon (Homo sapiens) (UniProt Q14164); conditions: at 1 µM;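 further: reported values are averaged percent inhibition figures against human IKKε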
# T1 sequence (whole entry): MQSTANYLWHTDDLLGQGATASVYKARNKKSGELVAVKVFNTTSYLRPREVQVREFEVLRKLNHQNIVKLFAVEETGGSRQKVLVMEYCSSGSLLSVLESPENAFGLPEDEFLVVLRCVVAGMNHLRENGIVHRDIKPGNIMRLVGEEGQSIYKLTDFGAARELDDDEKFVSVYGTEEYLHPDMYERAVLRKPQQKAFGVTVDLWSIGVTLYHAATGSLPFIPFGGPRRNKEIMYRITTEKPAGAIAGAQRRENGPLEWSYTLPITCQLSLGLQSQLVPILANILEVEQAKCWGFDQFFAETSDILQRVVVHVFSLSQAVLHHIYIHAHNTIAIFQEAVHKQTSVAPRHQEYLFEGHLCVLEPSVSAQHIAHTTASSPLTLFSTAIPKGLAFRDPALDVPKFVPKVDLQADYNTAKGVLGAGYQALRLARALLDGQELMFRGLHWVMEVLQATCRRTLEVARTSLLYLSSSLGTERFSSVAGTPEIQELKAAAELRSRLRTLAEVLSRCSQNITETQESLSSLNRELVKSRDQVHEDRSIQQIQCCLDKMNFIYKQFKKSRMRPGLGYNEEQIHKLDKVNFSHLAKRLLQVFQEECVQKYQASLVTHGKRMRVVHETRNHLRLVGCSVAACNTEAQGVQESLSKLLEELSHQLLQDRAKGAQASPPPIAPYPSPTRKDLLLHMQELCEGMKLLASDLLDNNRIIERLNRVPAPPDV
# [2] = biological target: T2, Serine/threonine-protein kinase Nek1 (Homo sapiens) (UniProt Q96PY6); conditions: at 0.1 µM
# T2 sequence (whole entry): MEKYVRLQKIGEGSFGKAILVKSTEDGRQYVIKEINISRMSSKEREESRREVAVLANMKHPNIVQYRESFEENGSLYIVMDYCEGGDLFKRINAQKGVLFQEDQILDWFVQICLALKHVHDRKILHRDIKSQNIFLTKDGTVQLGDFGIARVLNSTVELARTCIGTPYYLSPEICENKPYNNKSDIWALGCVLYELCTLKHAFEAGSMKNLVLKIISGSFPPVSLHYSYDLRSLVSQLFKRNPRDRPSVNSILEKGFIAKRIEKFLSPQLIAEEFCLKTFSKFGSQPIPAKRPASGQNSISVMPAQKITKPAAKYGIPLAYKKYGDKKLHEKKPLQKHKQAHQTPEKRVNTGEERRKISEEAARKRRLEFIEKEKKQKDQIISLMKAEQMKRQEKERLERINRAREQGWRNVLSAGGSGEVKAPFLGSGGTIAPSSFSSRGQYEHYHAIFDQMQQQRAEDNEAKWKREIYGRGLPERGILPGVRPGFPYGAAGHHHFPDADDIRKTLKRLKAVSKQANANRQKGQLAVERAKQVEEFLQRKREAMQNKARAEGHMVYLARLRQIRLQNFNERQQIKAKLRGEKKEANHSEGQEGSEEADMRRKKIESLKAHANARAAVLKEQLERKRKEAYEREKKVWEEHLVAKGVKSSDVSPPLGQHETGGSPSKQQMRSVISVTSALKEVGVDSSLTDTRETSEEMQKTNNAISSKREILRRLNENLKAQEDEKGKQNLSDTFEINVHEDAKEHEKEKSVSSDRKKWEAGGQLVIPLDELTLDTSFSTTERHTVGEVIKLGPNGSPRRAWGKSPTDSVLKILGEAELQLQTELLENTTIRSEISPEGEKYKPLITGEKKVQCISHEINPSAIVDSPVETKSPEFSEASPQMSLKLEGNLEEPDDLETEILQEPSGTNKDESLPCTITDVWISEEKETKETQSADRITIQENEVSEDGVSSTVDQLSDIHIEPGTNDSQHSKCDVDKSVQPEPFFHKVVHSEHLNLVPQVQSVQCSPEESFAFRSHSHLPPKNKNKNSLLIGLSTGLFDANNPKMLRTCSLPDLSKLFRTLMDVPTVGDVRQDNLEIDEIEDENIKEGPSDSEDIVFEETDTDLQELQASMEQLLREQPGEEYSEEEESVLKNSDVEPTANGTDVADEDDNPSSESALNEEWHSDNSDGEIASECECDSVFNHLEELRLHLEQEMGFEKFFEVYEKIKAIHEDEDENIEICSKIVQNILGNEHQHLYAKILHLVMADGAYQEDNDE
# [3] = biological target: T2, Serine/threonine-protein kinase Nek1 (Homo sapiens); conditions: at 1 µM
# [4] = biological target: T3, Serine/threonine-protein kinase Nek2 (Homo sapiens) (UniProt P51955); conditions: at 0.1 µM
# T3 sequence (whole entry): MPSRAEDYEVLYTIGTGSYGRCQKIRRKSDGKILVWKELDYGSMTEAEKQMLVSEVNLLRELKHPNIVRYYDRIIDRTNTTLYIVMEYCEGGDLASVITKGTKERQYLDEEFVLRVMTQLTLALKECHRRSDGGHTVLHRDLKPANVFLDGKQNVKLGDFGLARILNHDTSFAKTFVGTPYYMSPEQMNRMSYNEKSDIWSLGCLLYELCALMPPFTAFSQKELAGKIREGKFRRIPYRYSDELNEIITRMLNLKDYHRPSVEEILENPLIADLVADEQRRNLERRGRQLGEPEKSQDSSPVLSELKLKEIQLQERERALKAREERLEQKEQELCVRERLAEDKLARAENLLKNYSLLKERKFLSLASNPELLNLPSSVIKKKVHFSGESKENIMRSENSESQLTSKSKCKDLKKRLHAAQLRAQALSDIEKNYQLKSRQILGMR
# [5] = biological target: T3, Serine/threonine-protein kinase Nek2 (Homo sapiens); conditions: at 1 µM
# [6] = biological target: Serine/threonine-protein kinase Nek6 (Homo sapiens) (UniProt Q9HC98); conditions: at 0.1 µM
# Sequence of Serine/threonine-protein kinase Nek6 (Homo sapiens) (Q9HC98 whole entry): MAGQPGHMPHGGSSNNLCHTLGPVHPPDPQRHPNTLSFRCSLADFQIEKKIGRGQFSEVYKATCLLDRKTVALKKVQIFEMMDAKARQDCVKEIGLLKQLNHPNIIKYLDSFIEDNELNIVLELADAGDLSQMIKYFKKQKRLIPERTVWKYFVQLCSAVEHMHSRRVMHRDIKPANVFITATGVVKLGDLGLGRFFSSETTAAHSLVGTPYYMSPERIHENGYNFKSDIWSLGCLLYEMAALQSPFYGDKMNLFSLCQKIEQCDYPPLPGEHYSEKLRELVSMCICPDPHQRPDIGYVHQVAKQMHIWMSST
# [7] = biological target: Serine/threonine-protein kinase Nek6 (Homo sapiens) (UniProt Q9HC98); conditions: at 1 µM
# [8] = biological target: Serine/threonine-protein kinase Nek7 (Homo sapiens) (UniProt Q8TDX7); conditions: at 0.1 µM
# Sequence of Serine/threonine-protein kinase Nek7 (Homo sapiens) (Q8TDX7 whole entry, looked up): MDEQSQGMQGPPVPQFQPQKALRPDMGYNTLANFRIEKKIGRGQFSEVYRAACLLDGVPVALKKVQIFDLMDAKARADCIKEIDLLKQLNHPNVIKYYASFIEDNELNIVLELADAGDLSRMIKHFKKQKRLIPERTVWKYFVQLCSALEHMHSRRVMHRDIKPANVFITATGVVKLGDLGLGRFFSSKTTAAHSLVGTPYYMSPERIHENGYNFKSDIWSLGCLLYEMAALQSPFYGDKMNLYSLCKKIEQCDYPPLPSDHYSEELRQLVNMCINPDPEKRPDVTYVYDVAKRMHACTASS
# [9] = biological target: Serine/threonine-protein kinase Nek7 (Homo sapiens) (UniProt Q8TDX7); conditions: at 1 µM
# [10] = biological target: T4, Serine/threonine-protein kinase Nek9 (Homo sapiens) (UniProt Q8TD19); conditions: at 0.1 µM
# T4 sequence (whole entry): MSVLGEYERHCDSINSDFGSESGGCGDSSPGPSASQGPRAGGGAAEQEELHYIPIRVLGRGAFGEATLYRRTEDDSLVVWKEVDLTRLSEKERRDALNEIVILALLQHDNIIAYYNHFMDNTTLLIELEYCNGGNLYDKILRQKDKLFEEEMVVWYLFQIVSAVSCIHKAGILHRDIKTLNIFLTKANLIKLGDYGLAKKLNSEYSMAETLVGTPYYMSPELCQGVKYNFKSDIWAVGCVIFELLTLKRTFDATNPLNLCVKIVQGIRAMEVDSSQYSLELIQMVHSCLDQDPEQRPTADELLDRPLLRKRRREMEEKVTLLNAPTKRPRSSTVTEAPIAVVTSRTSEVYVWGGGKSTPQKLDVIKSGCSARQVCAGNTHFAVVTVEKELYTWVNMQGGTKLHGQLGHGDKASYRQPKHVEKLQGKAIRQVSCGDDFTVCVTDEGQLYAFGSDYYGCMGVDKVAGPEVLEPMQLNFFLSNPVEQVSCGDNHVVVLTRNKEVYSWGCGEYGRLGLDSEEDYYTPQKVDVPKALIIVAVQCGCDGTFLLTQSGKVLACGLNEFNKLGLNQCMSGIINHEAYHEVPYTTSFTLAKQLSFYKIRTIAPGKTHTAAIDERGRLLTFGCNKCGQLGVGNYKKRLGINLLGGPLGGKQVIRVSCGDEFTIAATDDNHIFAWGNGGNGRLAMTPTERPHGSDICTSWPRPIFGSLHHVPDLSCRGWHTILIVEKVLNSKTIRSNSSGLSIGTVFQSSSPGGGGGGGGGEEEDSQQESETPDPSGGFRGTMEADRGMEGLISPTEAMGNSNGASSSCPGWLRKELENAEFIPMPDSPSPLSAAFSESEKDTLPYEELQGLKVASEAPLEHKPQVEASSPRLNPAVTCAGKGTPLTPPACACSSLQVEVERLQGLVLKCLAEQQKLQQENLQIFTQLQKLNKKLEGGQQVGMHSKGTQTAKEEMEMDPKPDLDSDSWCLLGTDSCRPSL
# [11] = biological target: T4, Serine/threonine-protein kinase Nek9 (Homo sapiens); conditions: at 1 µM
# [12] = biological target: Serine/threonine-protein kinase PLK1 (Homo sapiens) (UniProt P53350); conditions: at 0.1 µM
# Sequence of Serine/threonine-protein kinase PLK1 (Homo sapiens) (P53350 whole entry): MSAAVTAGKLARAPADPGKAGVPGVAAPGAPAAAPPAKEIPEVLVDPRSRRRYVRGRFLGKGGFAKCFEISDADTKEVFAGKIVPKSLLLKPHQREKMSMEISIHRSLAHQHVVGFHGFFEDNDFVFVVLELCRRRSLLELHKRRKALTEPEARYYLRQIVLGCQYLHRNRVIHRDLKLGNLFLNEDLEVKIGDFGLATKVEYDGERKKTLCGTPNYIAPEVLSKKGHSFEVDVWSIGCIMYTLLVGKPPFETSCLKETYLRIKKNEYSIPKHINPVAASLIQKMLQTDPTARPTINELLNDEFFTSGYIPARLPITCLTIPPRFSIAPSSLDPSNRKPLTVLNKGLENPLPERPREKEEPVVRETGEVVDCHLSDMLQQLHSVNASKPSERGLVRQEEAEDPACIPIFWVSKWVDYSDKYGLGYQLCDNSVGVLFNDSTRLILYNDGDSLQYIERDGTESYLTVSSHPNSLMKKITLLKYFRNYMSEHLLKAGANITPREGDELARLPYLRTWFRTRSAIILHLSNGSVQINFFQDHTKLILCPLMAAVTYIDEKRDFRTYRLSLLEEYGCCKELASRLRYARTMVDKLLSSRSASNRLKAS
# [13] = biological target: Serine/threonine-protein kinase PLK1 (Homo sapiens) (UniProt P53350); conditions: at 1 µM
# [14] = biological target: T5, Dual specificity protein kinase TTK (Homo sapiens) (UniProt P33981); conditions: at 0.1 µM
# T5 sequence (whole entry): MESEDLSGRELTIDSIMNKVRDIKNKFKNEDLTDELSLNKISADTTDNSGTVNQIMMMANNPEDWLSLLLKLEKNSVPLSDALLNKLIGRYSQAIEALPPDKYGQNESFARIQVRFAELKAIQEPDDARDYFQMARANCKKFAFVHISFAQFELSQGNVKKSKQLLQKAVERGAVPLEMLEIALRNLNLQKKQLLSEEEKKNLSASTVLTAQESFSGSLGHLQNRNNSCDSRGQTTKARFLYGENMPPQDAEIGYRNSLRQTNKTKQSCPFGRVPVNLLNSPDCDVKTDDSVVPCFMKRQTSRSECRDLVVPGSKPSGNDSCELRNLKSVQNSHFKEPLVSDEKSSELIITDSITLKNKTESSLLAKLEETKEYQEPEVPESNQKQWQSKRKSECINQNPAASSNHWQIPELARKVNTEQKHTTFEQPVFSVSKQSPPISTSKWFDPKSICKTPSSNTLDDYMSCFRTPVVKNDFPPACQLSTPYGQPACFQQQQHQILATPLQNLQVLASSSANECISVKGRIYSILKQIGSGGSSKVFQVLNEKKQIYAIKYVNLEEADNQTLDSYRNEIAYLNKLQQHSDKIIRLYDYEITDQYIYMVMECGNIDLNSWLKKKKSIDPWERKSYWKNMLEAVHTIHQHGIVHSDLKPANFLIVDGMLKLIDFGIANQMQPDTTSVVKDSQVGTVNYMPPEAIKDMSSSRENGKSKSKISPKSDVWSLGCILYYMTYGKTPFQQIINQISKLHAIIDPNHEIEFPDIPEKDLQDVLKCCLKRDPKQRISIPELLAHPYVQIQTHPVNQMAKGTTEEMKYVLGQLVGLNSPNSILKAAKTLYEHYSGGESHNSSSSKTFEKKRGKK
# [15] = tested on: T6, Receptor-type tyrosine-protein kinase FLT3 (Homo sapiens), P36888 [D835Y]; conditions: at 1 µM
# T6 sequence (whole entry): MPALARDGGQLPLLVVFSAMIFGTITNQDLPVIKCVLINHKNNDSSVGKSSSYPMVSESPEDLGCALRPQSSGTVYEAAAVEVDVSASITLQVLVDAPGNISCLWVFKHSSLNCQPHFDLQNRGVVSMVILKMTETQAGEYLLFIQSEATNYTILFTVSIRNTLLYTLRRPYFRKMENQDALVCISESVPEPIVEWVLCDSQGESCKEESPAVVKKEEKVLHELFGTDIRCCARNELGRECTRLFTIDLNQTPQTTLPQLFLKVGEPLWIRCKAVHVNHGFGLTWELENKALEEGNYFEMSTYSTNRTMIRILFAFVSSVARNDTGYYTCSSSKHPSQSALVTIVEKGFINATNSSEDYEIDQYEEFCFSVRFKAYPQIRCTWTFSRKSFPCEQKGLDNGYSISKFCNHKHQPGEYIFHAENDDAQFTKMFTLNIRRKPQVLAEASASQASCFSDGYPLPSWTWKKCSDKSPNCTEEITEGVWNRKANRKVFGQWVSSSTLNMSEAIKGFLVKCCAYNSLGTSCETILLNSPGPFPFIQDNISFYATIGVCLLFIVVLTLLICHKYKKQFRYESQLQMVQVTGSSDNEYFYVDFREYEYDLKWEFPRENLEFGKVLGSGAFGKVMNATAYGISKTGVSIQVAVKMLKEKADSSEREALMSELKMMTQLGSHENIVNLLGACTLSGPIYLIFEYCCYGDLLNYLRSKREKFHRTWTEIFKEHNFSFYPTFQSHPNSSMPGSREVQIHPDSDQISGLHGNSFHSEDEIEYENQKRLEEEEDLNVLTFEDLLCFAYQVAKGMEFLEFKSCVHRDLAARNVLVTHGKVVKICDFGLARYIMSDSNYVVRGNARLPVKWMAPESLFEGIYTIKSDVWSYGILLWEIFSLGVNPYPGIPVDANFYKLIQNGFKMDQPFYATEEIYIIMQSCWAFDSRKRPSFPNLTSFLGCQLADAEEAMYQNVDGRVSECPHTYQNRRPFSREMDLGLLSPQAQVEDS
# [16] = biological target: Vascular endothelial growth factor receptor 3 (Homo sapiens) (UniProt P35916); conditions: at 0.1 µM
# Sequence of Vascular endothelial growth factor receptor 3 (Homo sapiens) (P35916 whole entry): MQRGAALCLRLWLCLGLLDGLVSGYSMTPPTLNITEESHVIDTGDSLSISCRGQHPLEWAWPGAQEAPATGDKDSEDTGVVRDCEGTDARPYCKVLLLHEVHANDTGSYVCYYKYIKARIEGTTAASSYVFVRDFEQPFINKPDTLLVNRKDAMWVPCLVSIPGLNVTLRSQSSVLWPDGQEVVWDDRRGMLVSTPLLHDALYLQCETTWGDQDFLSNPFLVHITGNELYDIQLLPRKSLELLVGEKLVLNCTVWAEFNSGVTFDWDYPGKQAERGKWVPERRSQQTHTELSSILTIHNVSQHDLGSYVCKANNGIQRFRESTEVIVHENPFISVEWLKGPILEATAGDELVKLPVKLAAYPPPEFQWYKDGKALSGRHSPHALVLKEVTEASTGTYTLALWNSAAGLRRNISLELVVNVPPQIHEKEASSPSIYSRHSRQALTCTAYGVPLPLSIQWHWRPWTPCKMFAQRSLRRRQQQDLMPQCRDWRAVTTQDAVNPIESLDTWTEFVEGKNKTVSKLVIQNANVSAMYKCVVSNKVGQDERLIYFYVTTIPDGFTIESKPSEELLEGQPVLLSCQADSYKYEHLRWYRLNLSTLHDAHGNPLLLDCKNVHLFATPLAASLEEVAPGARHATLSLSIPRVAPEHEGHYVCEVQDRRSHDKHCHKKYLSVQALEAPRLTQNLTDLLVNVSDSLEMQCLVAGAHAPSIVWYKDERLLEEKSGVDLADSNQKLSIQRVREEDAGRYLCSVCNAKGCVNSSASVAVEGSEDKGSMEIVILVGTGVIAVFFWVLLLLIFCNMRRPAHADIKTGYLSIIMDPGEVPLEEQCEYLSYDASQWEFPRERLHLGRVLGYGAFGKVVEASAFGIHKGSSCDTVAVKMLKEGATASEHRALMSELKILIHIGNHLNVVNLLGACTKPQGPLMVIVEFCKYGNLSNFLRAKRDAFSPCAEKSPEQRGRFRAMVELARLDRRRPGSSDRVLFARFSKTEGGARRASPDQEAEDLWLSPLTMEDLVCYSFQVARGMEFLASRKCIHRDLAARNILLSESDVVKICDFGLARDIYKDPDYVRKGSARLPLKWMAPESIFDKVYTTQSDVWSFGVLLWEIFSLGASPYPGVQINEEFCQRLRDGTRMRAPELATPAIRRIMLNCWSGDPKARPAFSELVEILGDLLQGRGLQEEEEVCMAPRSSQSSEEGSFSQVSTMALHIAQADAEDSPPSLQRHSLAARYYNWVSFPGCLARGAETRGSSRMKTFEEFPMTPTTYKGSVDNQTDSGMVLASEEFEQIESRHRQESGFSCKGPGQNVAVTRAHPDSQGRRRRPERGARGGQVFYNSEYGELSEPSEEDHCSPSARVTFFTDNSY
# [17] = biological target: Vascular endothelial growth factor receptor 3 (Homo sapiens) (UniProt P35916); conditions: at 1 µM
# [18] = biological target: Macrophage colony-stimulating factor 1 receptor (Homo sapiens) (UniProt P07333); conditions: at 0.1 µM
# Sequence of Macrophage colony-stimulating factor 1 receptor (Homo sapiens) (P07333 whole entry): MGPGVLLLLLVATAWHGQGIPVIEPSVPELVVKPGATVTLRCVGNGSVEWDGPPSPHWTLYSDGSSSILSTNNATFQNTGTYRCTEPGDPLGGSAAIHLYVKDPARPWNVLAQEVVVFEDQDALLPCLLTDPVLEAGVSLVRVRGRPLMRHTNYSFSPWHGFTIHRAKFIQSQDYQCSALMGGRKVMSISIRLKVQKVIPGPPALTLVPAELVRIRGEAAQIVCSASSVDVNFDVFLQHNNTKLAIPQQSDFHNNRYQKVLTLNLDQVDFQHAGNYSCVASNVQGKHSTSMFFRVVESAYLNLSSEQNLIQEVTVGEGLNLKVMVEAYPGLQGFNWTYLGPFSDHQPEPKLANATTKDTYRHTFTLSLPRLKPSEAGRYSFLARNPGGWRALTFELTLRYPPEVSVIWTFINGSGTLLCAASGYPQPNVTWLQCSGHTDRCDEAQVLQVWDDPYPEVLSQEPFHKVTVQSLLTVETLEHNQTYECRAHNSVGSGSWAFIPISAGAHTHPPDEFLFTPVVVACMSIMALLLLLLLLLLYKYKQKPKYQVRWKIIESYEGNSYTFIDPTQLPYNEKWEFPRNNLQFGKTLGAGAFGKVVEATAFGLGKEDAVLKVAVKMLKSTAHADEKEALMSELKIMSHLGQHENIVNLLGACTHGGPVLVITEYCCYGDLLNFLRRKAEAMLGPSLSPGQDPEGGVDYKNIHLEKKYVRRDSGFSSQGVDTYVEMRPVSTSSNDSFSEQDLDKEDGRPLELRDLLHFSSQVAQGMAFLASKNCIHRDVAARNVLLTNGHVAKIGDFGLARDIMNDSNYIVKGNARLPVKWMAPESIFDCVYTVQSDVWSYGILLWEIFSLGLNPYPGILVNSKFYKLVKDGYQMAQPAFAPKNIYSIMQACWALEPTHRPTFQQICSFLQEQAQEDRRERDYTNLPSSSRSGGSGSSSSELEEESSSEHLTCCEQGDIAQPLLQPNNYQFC
# [19] = biological target: Macrophage colony-stimulating factor 1 receptor (Homo sapiens) (UniProt P07333); conditions: at 1 µM
# [20] = biological target: Tyrosine-protein kinase Fyn (Homo sapiens) (UniProt P06241); conditions: at 0.1 µM
# Sequence of Tyrosine-protein kinase Fyn (Homo sapiens) (P06241 2-537 limits assumed): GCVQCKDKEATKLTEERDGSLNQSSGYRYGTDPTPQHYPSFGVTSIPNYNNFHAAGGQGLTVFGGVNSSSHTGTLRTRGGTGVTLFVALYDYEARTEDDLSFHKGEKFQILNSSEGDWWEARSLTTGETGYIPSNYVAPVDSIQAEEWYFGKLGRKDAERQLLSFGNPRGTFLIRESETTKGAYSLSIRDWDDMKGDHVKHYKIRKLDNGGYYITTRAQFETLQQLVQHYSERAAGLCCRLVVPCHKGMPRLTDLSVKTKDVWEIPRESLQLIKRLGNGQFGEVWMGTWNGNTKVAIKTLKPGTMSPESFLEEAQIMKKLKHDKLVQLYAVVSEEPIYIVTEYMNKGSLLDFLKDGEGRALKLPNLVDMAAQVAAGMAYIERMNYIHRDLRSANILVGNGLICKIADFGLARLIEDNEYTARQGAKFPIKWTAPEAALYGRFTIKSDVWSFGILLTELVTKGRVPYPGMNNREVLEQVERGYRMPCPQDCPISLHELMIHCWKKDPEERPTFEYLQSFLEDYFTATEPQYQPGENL
Structure (SMILES),inhibition [1],inhibition [2],inhibition [3],inhibition [4],inhibition [5],inhibition [6],inhibition [7],inhibition [8],inhibition [9],inhibition [10],inhibition [11],inhibition [12],inhibition [13],inhibition [14],inhibition [15],inhibition [16],inhibition [17],inhibition [18],inhibition [19],inhibition [20]
Nc1nccc(-c2c(-c3ccc(F)cc3)nn3cc(C(F)(F)F)ccc23)n1,0.39%,-0.26%,-0.62%,0%,1.3%,0.29%,-2.61%,-1.44%,0.7%,0.57%,0.92%,2.53%,0.4%,1.73%,-4.89%,0.03%,-1.18%,-4.62%,7.32%,0.43%
NC(=O)c1sc(-n2cnc3ccccc32)cc1OCc1ccccc1Br,6.21%,1.75%,2.24%,4.32%,3.39%,-0.26%,2.86%,3.33%,9.69%,8.49%,23.5%,78.3%,95.3%,10.6%,-5.34%,2.98%,4.24%,-0.73%,7.89%,3.58%
